# Laboratory results reported in PubChem BioAssay AID602292 (National Center for Advancing Translational Sciences (NCATS), 2012).
# The campaign covered roughly 1,300 compounds. About 380 (29%) were called active. Not shown: some 37% with an inconclusive outcome. The list shows a part of the results. A number with no mark means an inactive call. Calls come from the whole dose curve; as a rule, active = well fitted inhibition curve with a large enough effect; inconclusive = small, poorly fitted or top-dose-only effect; inactive = flat fitted curve, though single readings scatter.
# Target: Thyrotropin receptor (Homo sapiens) (UniProt P16473)
# Experiment: qHTS for antagonists of the Thyroid Stimulation Hormone Receptor: Hit Validation in Primary Screen; note: nearly all actives have a fitted effect of over 80% in size;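 for activity change, negative = inhibition: cells stimulated with TSH at EC80 of 4 nM during compound exposure; cAMP by competitive HTRF where cellular cAMP lowers the 665 nm FRET signal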
# Settings: TSHR-expressing cells, cAMP antagonist mode; series mostly up to 58 µM; activity change, negative = inhibition: at the top concentration
# Procedure, shortened: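 Competitive HTRF detected cAMP in lysates of TSHR cells, read 30 minutes after antibody and d2 addition at room temperature. Before lysis, cells had 2 hours at 37 deg C with compound plus EC80 TSH, 4nM final.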
# % is set by controls: 0 for no effect and ±100 for the full control effect; potency is the fitted concentration of half-maximal effect.
# Sequence of Thyrotropin receptor (Homo sapiens) (P16473 whole entry, looked up): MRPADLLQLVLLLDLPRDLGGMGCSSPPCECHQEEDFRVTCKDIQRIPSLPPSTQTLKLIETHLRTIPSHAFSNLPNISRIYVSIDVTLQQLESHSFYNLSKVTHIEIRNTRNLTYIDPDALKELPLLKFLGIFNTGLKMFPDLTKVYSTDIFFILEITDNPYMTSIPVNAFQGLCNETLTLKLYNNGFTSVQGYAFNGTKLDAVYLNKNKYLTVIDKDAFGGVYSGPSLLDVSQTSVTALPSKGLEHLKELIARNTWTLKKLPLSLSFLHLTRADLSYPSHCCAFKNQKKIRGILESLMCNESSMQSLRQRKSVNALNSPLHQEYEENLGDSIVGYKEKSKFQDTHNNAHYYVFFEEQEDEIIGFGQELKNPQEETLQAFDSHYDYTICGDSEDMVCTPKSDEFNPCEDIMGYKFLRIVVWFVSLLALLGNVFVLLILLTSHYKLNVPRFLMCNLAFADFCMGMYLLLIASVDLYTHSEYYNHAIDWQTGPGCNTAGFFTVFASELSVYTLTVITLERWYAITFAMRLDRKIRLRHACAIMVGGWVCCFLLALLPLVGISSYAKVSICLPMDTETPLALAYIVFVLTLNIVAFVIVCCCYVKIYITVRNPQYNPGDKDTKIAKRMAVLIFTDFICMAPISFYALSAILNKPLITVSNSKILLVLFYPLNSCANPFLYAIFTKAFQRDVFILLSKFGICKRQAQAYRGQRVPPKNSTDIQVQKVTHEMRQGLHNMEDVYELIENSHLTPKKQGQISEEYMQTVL
SMILES,"activity change, negative = inhibition",Potency
COc1cc(NC(=O)Cn2nc(C(F)(F)F)c(Br)c2C)cc([N+](=O)[O-])c1,,26.9 µM (active)
O=C1C(Nc2ccc(O)cc2)=C/C(=N/S(=O)(=O)c2cccs2)c2ccccc21,,30.1 µM (active)
Cc1ccccc1CS(=O)(=O)c1nnc([C@H](Cc2ccccc2)NC(=O)OC(C)(C)C)o1,,37.9 µM (active)
CC(=O)Oc1c(I)cc(I)cc1C(=O)Nc1ccc(Cl)cc1,,1.9 µM (active)
COc1ccc(F)cc1CN1CCN(C(=O)CCC(=O)Nc2nnc(CC(C)C)s2)CC1,-4.64%,
COc1cc(C(=O)NCCNC(=O)c2cnccn2)cc(OC)c1OC,-3.03%,
COc1cc(OC)c(NC(=O)Cn2cnc3sc(C)c(S(=O)(=O)N4CCOCC4)c3c2=O)cc1Cl,-6.91%,
COc1ccc2nc(NC(=O)c3ccccc3[N+](=O)[O-])sc2c1,-12.5%,
CCc1ccc(/C=C/C(=O)c2cc(Br)ccc(=O)c2O)cc1,,9.53 µM (active)
CC(=O)N/N=C\c1ccccc1OC/C=C/c1ccccc1,-2.79%,
COC(=O)c1nc2n(n1)C(c1cccc(Cl)c1)C1=C(CCCC1=O)N2 (centres undefined),-1.3%,
CC(=O)N1c2ccc(S(=O)(=O)NCCC(=O)Nc3cccc(Cl)c3)cc2CC1C (centres undefined),-2.02%,
COc1ccc(CNC(=O)CCS(=O)(=O)c2ccc3c(c2)CCN3C(C)=O)cc1,-3.72%,
Cc1ccc(CCNC(=O)C2CCN(S(=O)(=O)c3cccc4cccnc34)CC2)cc1,-12.1%,
COc1ccc(/C=C/C(=O)N2CCN(C)CC2)cc1OC,-1.93%,
Cc1cc(C)c(S(=O)(=O)c2c(C)cccc2C)c(Cl)n1,,23.9 µM (active)
COc1ccc2[nH]c3c(NCCC4=CCCCC4)ncnc3c2c1,,4.78 µM (active)
Fc1ccc2[nH]c3c(N4CCN(c5ccccc5)CC4)ncnc3c2c1,,30.1 µM (active)
COc1ccc(NS(=O)(=O)c2cc(NC(=O)/C=C/c3cc(OC)ccc3OC)ccc2N2CCCCC2)cc1,-12.9%,
COc1ccccc1N1CCN(c2nc(C)nc3c2oc2ccccc23)CC1,,26.9 µM (active)
O=C(NC(Nc1nc2ccc([N+](=O)[O-])cc2s1)(C(F)(F)F)C(F)(F)F)c1cccnc1,,7.57 µM (active)
CC(C)(C)OC(=O)N1CCC(CC2CC(c3cccc(Br)c3)=NO2)(C(=O)NCC2CCCCC2)CC1 (centres undefined),-6.34%,
CCc1ccc(N/C(SCc2cccc(F)c2)=C(/C#N)C(=O)NCc2ccco2)cc1,-5.33%,
Cc1ccccc1N1CCN(C2CCCN(C(=O)c3cnsn3)C2)CC1 (centres undefined),-2.71%,
O=C(COc1ccc(Cl)cc1Cl)Nc1ccc(C(=O)Nc2ccccc2C(=O)O)cc1,,23.9 µM (active)

SMILES,"activity change, negative = inhibition",Potency
Cc1nc2ccc(C(=O)Nc3ccc4nc[nH]c4c3)cc2[nH]1,-9.02%,
COc1ccc(CC(=O)Nc2cccc(-c3nnc(-c4cccc(C)c4)o3)c2)cc1OC,,4.26 µM (active)
CCN(c1ccccc1)S(=O)(=O)c1ccc(NC(=O)c2nc(S(C)(=O)=O)ncc2Cl)cc1,,26.9 µM (active)
Cc1ccc(CCNC(=O)C2CC(c3cc(C(F)(F)F)cc(C(F)(F)F)c3)=NO2)cc1 (centres undefined),-3.66%,
O=C(O)c1ccc(S(=O)(=O)N(Cc2ccccc2)Cc2ccccc2)cc1,-7.63%,
COc1ccc(CN(C)C(=O)COC(=O)c2ccc(-c3ccccc3)cc2)c(OC)c1OC,,23.9 µM (active)
Cc1ccc(C)c(N2CCN(S(=O)(=O)c3ccc4c(c3)CC(C)N4C(=O)C3CC3)CC2)c1 (centres undefined),-11.4%,
Cc1cc(NC(=O)c2ccccc2)c(Cl)cc1N,-8.64%,
CC(=O)Oc1c(C)cc(Cl)cc1C(=O)Nc1ccc([N+](=O)[O-])cc1Cl,,0.478 µM (active)
O=C(c1ccc2c(=O)n(Cc3ccc4c(c3)OCO4)c(=S)[nH]c2c1)N1CCCCC1,-8.61%,
CC(C)C1Nc2ccc(C(=O)N3CCN(c4ccccn4)CC3)cc2NC1=O (centres undefined),-6.86%,
CSc1nc(N)nc(SCC(=O)Nc2ccc(Cl)cc2)c1C#N,,30.1 µM (active)
CCN(c1ccccc1)S(=O)(=O)c1ccc(C(=O)N(CCCN(C)C)c2nc3cc4c(cc3s2)OCO4)cc1,-7.09%,
CCOc1ccc2nc(NC(=O)CS(=O)(=O)c3ccccc3)sc2c1,-7.2%,
CC1Cc2ccccc2N1C(=O)COC(=O)/C=C/c1cccc(F)c1 (centres undefined),,30.1 µM (active)
Cc1cc(C(=O)COC(=O)c2ccc(O)cc2O)c(C)n1-c1ccccc1,,23.9 µM (active)
CC1CCN(Cc2c(C(=O)N/N=C/c3cc(Cl)ccc3O)nnn2-c2nonc2N)CC1,-5.21%,
O=C(COC(=O)c1ccccc1C(=O)c1ccc(Cl)c([N+](=O)[O-])c1)NC1CCCCCC1,,23.9 µM (active)
C=CCn1c(SCC(=O)c2cccs2)nc2sc(CC)cc2c1=O,,21.3 µM (active)
COc1ccc(N2C(=O)NC(NS(=O)(=O)c3ccc(Cl)cc3)(C(F)(F)F)C2=O)cc1 (centres undefined),-8.7%,
COc1ccc(S(=O)(=O)NCCc2cn3nc(C)c(C)nc3n2)cc1F,-4.26%,
NC(=O)c1cc(S(=O)(=O)NCc2ccc(F)cc2)cs1,-2.42%,
COc1ccc(OCC(=O)NC(=S)Nc2ccc(N3CCOCC3)c(Cl)c2)cc1,,19 µM (active)
O=C(NC(=S)Nc1ccccc1)c1cc(-c2ccccc2)nc2ccccc12,-9.65%,
O=C(Nc1nnc(S(=O)(=O)N2CCCC2)s1)c1ccccc1F,-9.65%,

SMILES,"activity change, negative = inhibition",Potency
Cc1ccc(NC(=S)c2nc3ccccc3s2)cc1,-10.7%,
O=S(=O)(C/C(=C/CO)S(=O)(=O)c1ccccc1)c1ccccc1,-9.77%,
COc1ccc(CNC(=O)C2CCCN2C(=O)NCc2ccccc2)cc1 (centres undefined),-7.69%,
COc1ccc(-c2cc(-c3nc4ccccn4c3NCc3ccccc3)ccc2OC)cc1,,2.69 µM (active)
CC(=O)N(C1=C(Cl)C(=O)c2ccccc2C1=O)C1CCCCC1,,30.1 µM (active)
COc1ccc(N(CC(=O)Nc2cc(Cl)ccc2OC)S(=O)(=O)c2c(C)noc2C)cc1,-11.3%,
COc1ccc(-c2csc(NC(=O)c3ccccc3NS(=O)(=O)c3ccc(F)c(F)c3)n2)cc1,,5.36 µM (active)
O=C(Nc1ccncc1)C1CCN(S(=O)(=O)c2cccc(C(F)(F)F)c2)CC1,-5.39%,
Cc1ccc(-n2[nH]c(C)c(/C=N/Nc3ccc([N+](=O)[O-])cc3[N+](=O)[O-])c2=O)cc1,,6.75 µM (active)
O=C(Nc1ccc(C(F)(F)F)cc1)c1csc(-c2ccncc2)n1,,60.1 µM (active)
Nc1nc2nc(-c3ccccc3)cc(C(F)(F)F)c2s1,-6.22%,
O=C(c1ccco1)N1CCN(c2ncnc3c2nnn3Cc2ccccc2Cl)CC1,,30.1 µM (active)
CC(C)c1cc(=O)n2[nH]c(SCc3ccccc3)nc2n1,-0.807%,
CCc1ccc(-c2nnn(CCC(=O)OC)n2)cc1,-0.749%,
Cc1cccc(OCc2nnc(SCC(=O)N3c4ccccc4CCc4ccccc43)o2)c1,-4.87%,
COc1ccc(N2CCN(c3ncnc4sc(C(=O)NCC5CCCO5)c(C)c34)CC2)cc1 (centres undefined),-1.12%,
Cc1cc(C)n2c(C)nnc2c1,-0.576%,
COC(=O)c1cc(=O)n(-c2c(Cl)cc(C(F)(F)F)cc2Cl)[nH]1,-7.03%,
CCOC(=O)c1c(NC(=O)CN2C(=O)NC(C)(c3ccc(OC(F)F)cc3)C2=O)sc(C)c1C (centres undefined),-10.1%,
CCOC(=O)Cn1c(=NC(=O)CSC(C)=O)sc2ccccc21,-23.8%,
Cc1ccc(-n2c(Cl)c(Cl)nc(Cl)c2=O)cc1,,26.9 µM (active)
CCN(CC)S(=O)(=O)c1cccc(NC(=O)CCSc2ccc(Cl)cc2)c1,,30.1 µM (active)
COc1ccccc1C1CCN(c2cc(O)ccc2[N+](=O)[O-])CC1,,37.9 µM (active)
COc1ccc(-c2csc3ncn(Cc4ccccc4)c(=O)c23)cc1,-4.81%,
O=S(=O)(Nc1cccnc1)c1ccc(Br)c2ccccc12,,26.9 µM (active)

SMILES,"activity change, negative = inhibition",Potency
O=C(COc1ccc(-c2ccccc2)cc1)Nc1cccnc1,,37.9 µM (active)
Cc1ccc(/C=N/n2c(COc3ccccc3)n[nH]c2=S)s1,-4.26%,
O=C(CSc1n[nH]c(=O)n1C1CC1)c1ccc2c(c1)OCCO2,-2.97%,
COCCNc1oc(Cc2cccc3ccccc23)nc1C#N,-5.82%,
Clc1ccc2c(c1)-c1nnc(Br)n1-c1ccccc1S2,,26.9 µM (active)
COc1ccc(-c2nc(CS(=O)CC(=O)NCc3ccccc3)c(C)o2)cc1OC (centres undefined),-10.3%,
O=C(NCc1cccc(Cl)c1)c1cc(COc2ccc3ncccc3c2)on1,,9.53 µM (active)
O=c1[nH]cccc1-c1nc2ccccc2n1Cc1ccc(F)cc1,-9.22%,
N#C/C(=N\Nc1ccc(S(=O)(=O)N2CCc3ccccc32)cc1)C(N)=S,,9.53 µM (active)
CCOc1ccccc1-n1c(=S)sc2c(=O)n(-c3ccc(F)cc3)c(SCC(=O)O)nc21,-3.34%,
Cc1ccc(CCNC(=O)CN2C(=O)COc3ccc(S(=O)(=O)N4CCC(C)CC4)cc32)cc1,-3.95%,
O=C(Nc1cccc(Cl)c1)c1cc(N=Nc2ccc([N+](=O)[O-])cc2Cl)ccc1O,,0.478 µM (active)
O=C(c1ccco1)N1N=C(C2CCCCC2)CC1(O)C(F)(F)F (centres undefined),-1.58%,
OCCSc1nnc(Nc2ccccc2)s1,-10.8%,
Cc1cc(C(=O)NC2CCCc3c2cnn3-c2ccc(C(C)(C)C)cc2)nn1C (centres undefined),,30.1 µM (active)
CS(=O)(=O)N1CCc2cc(C(=O)Nc3ccc(COCC(F)(F)F)cc3)ccc21,-11.9%,
Cc1cccc(NC(=S)NCC(C)CSc2ccc(Cl)cc2)c1 (centres undefined),,30.1 µM (active)
O=C(c1cc(COc2cccc3cnccc23)on1)N1CCCC(CCCO)C1 (centres undefined),,13.5 µM (active)
Cc1ccccc1Oc1cc(-n2ncc(Cl)c(Cl)c2=O)ncn1,,12 µM (active)
Fc1ccc2[nH]c3c(N4CCN(Cc5ccc6c(c5)OCO6)CC4)ncnc3c2c1,,23.9 µM (active)
CC(C)(CNC(=O)C1c2ccccc2-c2ccccc21)N1CCOCC1,2.56%,
O=C(COc1cccc2ccccc12)Nc1ccc(Cl)cc1C(=O)O,,4.78 µM (active)
COc1ccc(CCNC(=O)c2ccc(-c3ccc([N+](=O)[O-])cc3Cl)o2)cc1OC,,23.9 µM (active)
CCCCNc1c(-c2cccc(-c3ccc(OC)cc3)c2)nc2ccc(C)cn12,,37.9 µM (active)
